A selection: hits, their analogues and other compounds. The true share with any hit is near 5.4%.
Lassa entry inh: Lassa virus entry inhibition. Lassa virus pseudotype entry inhibition, cell reporter. Potency, µM (highest dose often 37.9 µM), without a hit: at the top dose activity change, negative = inhibition, hits mostly inhibitors. 300,000 tested, 1.2% active. AID 540256; calls by dose curve; tested in HEK293 cells; further: nearly all actives have a fitted effect of over 50% in size
Marburg entry inh: inhibitors of Marburg virus binding or cell entry. Marburg virus pseudotyped entry inhibition, cell reporter. Potency, µM (doses to about 37.8 µM), inactives show top-dose activity change, negative = inhibition, usual class: inhibitors. 300,000 tested, 1.8% active; calls by dose curve; tested in HEK293 cells
Sm TGR block: blocks Schistosoma mansoni thioredoxin glutathione reductase; Q962Y6; purified TGR, DTNB reduction, TNB absorbance 405 nm; Potency, µM (series often up to 114 µM), without a hit: at the top dose activity change, negative = inhibition, most hits filed as inhibitors; 360,000 tested, 3% active; AID 485364; active means well fitted inhibition curve with a large enough effect; inconclusive means small, poorly fitted or top-dose-only effect; inactive means no such curve, though single readings can be large or run the other way; further: nearly all actives have a fitted effect of over 60% in size
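First, TGR (20 nM dispensed) and NADPH were mixed with compound. Second, a 15 min room-temperature incubation followed. Third, further NADPH and then DTNB were added to start the reaction. Finally, TNB absorbance was monitored kinetically.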
VACV Venus inh: inhibitors of vaccinia virus (Venus reporter) | Vaccinia virus Venus reporter expression, fluorescence | Potency, µM (highest dose often 36.5 µM), without a hit: top-dose activity change, negative = inhibition, hits mostly inhibitors | 330,000 tested, 0.46% active | AID 720580; calls by dose curve; tested in A549 cells; further: nearly all actives have a fitted effect of over 30% in size
VACV mCherry inh: inhibitors of vaccinia virus infection (mCherry reporter signal). Vaccinia virus mCherry reporter infection, fluorescence. Potency, µM (doses to about 36.5 µM), for the others: at the top dose activity change, negative = inhibition, most hits filed as inhibitors. 310,000 tested, 0.63% active. AID 720579; calls by dose curve; tested in A549 cells; further: nearly all actives have a fitted effect of over 35% in size
FMDV inh: blocks foot and mouth disease virus | FMDV antiviral cell-based qHTS | Potency, µM (doses to about 57.9 µM), without a hit: top-dose activity change, negative = inhibition, usual class: inhibitors | 410,000 tested, 1.2% active; calls by dose curve; tested in HEK293T cells; further: read-out not given here; nearly all actives have a fitted effect of over 45% in size
Starred values were filed as active, the others as inactive; i = inactive; ? = inconclusive; nt = no result given; ! = not confirmed by another sample; [ ] = another dose, or the depositor's remark. On the % scale 0 is the no-effect control and ±100 the full control effect; potency means the concentration at half of the fitted maximal effect.

SMILES	Lassa entry inh	Marburg entry inh	Sm TGR block	VACV Venus inh	VACV mCherry inh	FMDV inh
Cc1noc(C)c1S(=O)(=O)N1CCCC(C(=O)Nc2ccc(Cl)cn2)C1 (centres undefined)	?	?	4%	-21%	-22%	32µM*
N=c1c2c(-c3ccccc3)c(-c3ccccc3)n(Cc3ccccc3)c2ncn1CCO	?	?	-10%	?	?	?
C[C@]1(C(=O)O)[C@@H]2CC[C@@H](O2)[C@@]1(C)C(=O)O	nt	4.1µM*	nt	nt	nt	nt
CC(C)c1ccc(NC(=O)[C@H]2O[C@@H]3OC(C)(C)O[C@@H]3[C@H]3OC(C)(C)O[C@H]32)cc1	10%[46.1 µM]	26%[46.1 µM]	0%	1%	-23%	6%
O=[N+]([O-])c1ccccc1S(=O)(=O)NCc1ccco1	11%[46.1 µM]	2%[46.1 µM]	6%	-19%	-10%	24%
O=c1ccc2ccc(Oc3ccc([N+](=O)[O-])cc3[N+](=O)[O-])cc2o1	-24%	-38%	40µM*	nt	nt	nt
O=C1C(=O)N(CCN2CCOCC2)C(c2ccccn2)/C1=C(/O)c1ccccc1 (centres undefined)	3%	23%	?	2%	-9%	14%
CCCCc1ccc(NS(=O)(=O)c2cc3c4c(c2)CC(=O)N4CCC3)cc1	0%[46.1 µM]	nt	-4%	-8%	-12%	-16%
S=c1[nH]c2ccccc2[nH]1	?	16%[46.1 µM]	nt	-4%	-22%	-7%
Cc1ccc(C(=O)Nc2ccc(-c3nc4ccccc4s3)cc2C)cc1C	34%[46.1 µM]	?	-1%	3%	6%	36%
O=C(CCSc1ccccc1)Nc1nnc(-c2cccs2)o1	nt	nt	28µM*	-11%	i	-11%
CCc1c(C(C)S(=O)(=O)c2ccc(C)cc2)[nH]c(=O)n1-c1ccc(OC(F)(F)F)cc1 (centres undefined)	?	10%	5.6µM*	-7%	i	-29%
O=C(/C=C/c1ccco1)Nc1ccccc1N1CCCCC1	nt	nt	45µM*	nt	nt	-2%
CC(C)(C)Nc1nc(N2CCCC2)nc(N2CCCC2)n1	?	?	11%	-14%	nt	?
CC[n+]1c(/C=C/C=C/c2ccc(N(C)C)cc2)sc2ccccc21	?	1.8µM*	?	?	?	?
CC(=O)c1ccccc1NC(=O)c1ccc(N2CCCC2=O)cc1	11µM*	5%[46.1 µM]	-11%	-19%	-1%	-8%
O=C(NCCc1ccccc1)C(=O)NCC(c1cccnc1)N1CCN(c2ccc(F)cc2)CC1 (centres undefined)	?	nt	-14%	?	-29%	?
O=[N+]([O-])c1ccc(Oc2ccc(S(=O)(=O)Nc3ccccc3)cc2)cc1	-24%	?	0%	-25%	-23%	?
CN(C)CC[C@H](c1ccc(Cl)cc1)c1ccccn1	nt	5.6µM*!	nt	nt	nt	nt
O=C1CC(N2CCN(Cc3ccccc3)CC2)C(=O)N1 (centres undefined)	nt	nt	nt	nt	nt	-16%
O=C(Nc1ccc(Cn2cccn2)cc1)c1ccc(COc2cccc(Br)c2)cc1	5.6µM*	0.56µM*	-3%	?	?	-21%
Cc1ccc(/C=N/n2c(COc3ccccc3)n[nH]c2=S)s1	6.5µM*	8%	14%	nt	nt	-9%
COc1cccc(CN(Cc2ccco2)C(c2ccc(F)cc2)c2nnnn2C(C)(C)C)c1 (centres undefined)	?	?	50µM*	?	nt	?
COc1ccccc1C(=O)N[C@@H]1c2ccccc2C2(CCN(Cc3cccnc3)CC2)[C@H]1O	nt	nt	nt	-8%	-16%	-6%
COc1ccc(N2CCN(C(=O)c3ccc4c(c3)NC(=O)C(CSCc3c(F)cccc3Cl)N4)CC2)cc1 (centres undefined)	nt	nt	56µM*	nt	nt	nt
SMILES	Lassa entry inh	Marburg entry inh	Sm TGR block	VACV Venus inh	VACV mCherry inh	FMDV inh
C#CCNC(=O)C1=C[C@H](c2ccc(C#C)cc2)C[C@H](OCc2ccc(CO)cc2)O1	nt	nt	nt	-20%	i	11%
CCOc1ccc(CC(=O)Nc2c(C(=O)c3ccccc3)oc3ccc(OC)cc23)cc1OCC	6%[46.1 µM]	8%[46.1 µM]	11%	-17%	2%	-22%
S=C(NCC1CCCO1)Nc1ccc(Cl)cc1Cl (centres undefined)	?	-18%	50µM*	-3%	-10%	115%
CC(=NNc1nc2ccccc2o1)c1ncccn1	0.89µM*	0.4µM*	nt	?	0.71µM*	-4%
CC1c2ccccc2N(S(=O)(=O)c2ccccc2)C1C (centres undefined)	?	3.5µM*	nt	-29%	-28%	-16%
COc1cccc(Nc2nc(C(N)CCc3ccccc3)cs2)n1 (centres undefined)	nt	nt	nt	-16%	9%	-13%
O=C(c1cc2ccccc2oc1=O)N(Cc1ccco1)C1CCS(=O)(=O)C1 (centres undefined)	29%	9%	16µM*	-10%	-8%[1.46 µM]	59%
CS/C(=N\S(=O)(=O)c1ccc(F)cc1)c1ccccc1	nt	nt	nt	-25%	-6%	nt
CC(=O)Oc1ccccc1/C=C/c1nc2ccccc2c(=O)o1	2µM*	?	1%	-9%	i	?
COc1ccc2cc3cc(C(=O)N4CCN(c5cccc(Cl)c5)CC4)sc3nc2c1	-2%[46.1 µM]	10%[46.1 µM]	0%	0%	-3%	-4%
CCC(C)NC(=O)Cn1ncc2c(C)n(Cc3ccc(F)cc3)c(C)c2c1=O (centres undefined)	-6%[46.1 µM]	-3%[46.1 µM]	-1%	-10%	4%	4%
COc1ccc(NC(=O)c2cccc(N3C(=O)C4C5C=CC(C6CC56)C4C3=O)c2)c(OC)c1 (centres undefined)	18µM*	?	3%	-17%	-5%	-30%
Cc1noc(NS(=O)(=O)c2ccc(NC(=O)CCn3c(=O)oc4ccccc43)cc2)c1C	nt	nt	16µM*	-9%	i	-7%
CCOc1ccccc1C(=O)N(Cc1ccc(N(C)C)cc1)Cc1ccco1	?	11%[46.1 µM]	-2%	-10%	i	0%
Cc1ccccc1S(=O)(=O)N1C[C@H]2CON(C)[C@H]2C[C@H]1c1cccc(-c2ccc(C#N)cc2)c1	nt	nt	nt	-27%	i	-1%
CCCSCCCNC(=O)CN1C(=O)COc2ccc(S(=O)(=O)N3CCC(C)CC3)cc21	-6%[46.1 µM]	-1%[46.1 µM]	5.6µM*	-6%	-15%	-13%
Cc1ccc(CN2CCc3nnc(C(NC(=O)c4ccoc4)C(C)C)n3CC2)cc1C (centres undefined)	nt	nt	nt	-12%	-21%	6%
O=C(NCCc1c[nH]c2ccccc12)C(=O)NCC(c1cccnc1)N1CCN(c2ccccc2)CC1 (centres undefined)	?	-55%	-2%	?	16µM*	?
COc1cc(/C=N/Nc2nc(Nc3ccccc3)nc(N3CCOCC3)n2)ccc1OC(=O)c1ccco1	?	2.1µM*	-3%	nt	nt	-5%
COc1ccccc1C1CN(Cc2cccc(OCCO)c2)Cc2ccccc2O1 (centres undefined)	nt	nt	nt	-12%	i	0%

Assay outcomes: PubChem BioAssay, National Center for Advancing Translational Sciences (NCATS)
